Results filed as inconclusive are left out. Active and inactive are the calls of the source.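 Rule for the calls, unless noted: active = inhibition over a set limit, the all-compound mean plus 3 SD, in both replicate runs; inconclusive = over that limit in just one replicate run; inactive = at or under that limit in both runs.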
What was measured:
[1] = reducers of endogenous Her2 protein level, primary screen, SKBR3 breast tumor cells, AlphaScreen, ATP viability (AID 461;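 active = Her2 level under about 52% in both replicate screens, with viability over 70% of control, limit read from the data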;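 for Her2 level: lower value means less Her2 protein in the cells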;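 for viability: percent of carrier control wells set as 100% viability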); settings: 18-24 h, measured here: SKBR3 viability, ATP luminescence, at 10 µM
[2] = biological target: Receptor tyrosine-protein kinase erbB-2 (Homo sapiens) (UniProt P04626); test: as above; settings: 18-24 h, at 10 µM, stronger effect = lower value
Chain of Receptor tyrosine-protein kinase erbB-2 (Homo sapiens) (P04626 whole entry, looked up): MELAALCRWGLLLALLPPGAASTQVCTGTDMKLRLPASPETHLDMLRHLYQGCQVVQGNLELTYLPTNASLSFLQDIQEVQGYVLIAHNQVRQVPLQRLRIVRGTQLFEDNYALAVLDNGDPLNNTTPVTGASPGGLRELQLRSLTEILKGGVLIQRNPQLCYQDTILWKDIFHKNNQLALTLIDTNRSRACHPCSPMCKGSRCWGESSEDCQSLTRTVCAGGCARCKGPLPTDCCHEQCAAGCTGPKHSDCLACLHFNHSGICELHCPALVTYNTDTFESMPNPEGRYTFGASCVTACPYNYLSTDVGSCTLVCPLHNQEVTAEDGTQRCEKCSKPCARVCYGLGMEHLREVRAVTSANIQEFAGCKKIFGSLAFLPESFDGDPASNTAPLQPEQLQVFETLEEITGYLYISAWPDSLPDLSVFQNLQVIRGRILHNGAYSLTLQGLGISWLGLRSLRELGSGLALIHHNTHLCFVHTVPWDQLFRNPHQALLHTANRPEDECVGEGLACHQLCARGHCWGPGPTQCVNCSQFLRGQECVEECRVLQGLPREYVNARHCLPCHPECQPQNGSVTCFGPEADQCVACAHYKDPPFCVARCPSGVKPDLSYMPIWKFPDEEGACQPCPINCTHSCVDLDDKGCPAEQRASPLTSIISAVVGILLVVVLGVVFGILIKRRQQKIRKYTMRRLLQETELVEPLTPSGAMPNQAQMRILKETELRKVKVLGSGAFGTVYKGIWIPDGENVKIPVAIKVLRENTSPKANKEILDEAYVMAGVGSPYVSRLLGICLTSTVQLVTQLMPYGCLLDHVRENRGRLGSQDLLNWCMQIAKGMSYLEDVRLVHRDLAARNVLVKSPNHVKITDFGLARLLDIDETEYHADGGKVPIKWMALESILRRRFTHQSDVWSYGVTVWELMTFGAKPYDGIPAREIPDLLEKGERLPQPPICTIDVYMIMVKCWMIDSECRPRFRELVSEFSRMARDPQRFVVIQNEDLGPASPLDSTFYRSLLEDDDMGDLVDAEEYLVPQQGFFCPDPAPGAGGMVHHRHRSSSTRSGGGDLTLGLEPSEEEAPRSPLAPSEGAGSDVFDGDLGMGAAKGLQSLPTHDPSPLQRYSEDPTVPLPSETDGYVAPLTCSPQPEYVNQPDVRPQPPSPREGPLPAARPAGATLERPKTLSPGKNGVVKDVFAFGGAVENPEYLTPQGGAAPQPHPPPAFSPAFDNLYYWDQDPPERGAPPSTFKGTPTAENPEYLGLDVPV

[3] = SK-BR-3 cell growth inhibitors, pilot screen, 24 h, human (AID 572;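 active = viability at or below 10% of carrier control in both of two separate runs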;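 note: compound exposure lasted between 18 and 24 h rather than exactly 24 h; 100% = carrier-treated control wells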); settings: SK-BR-3 viability, CellTiter-Glo luminescence, at 10 µM, stronger effect = lower value
[4] = HUVEC growth inhibition – cell-based, human, primary screen (AID 575;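 active = viability at or below 30% in both replicate assays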;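 note: 100% = median of untreated cell wells with 0.1% DMSO on each plate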); settings: HUVEC proliferation, CellTiter-Glo luminescence, 72 h; at 10 µM; stronger effect = lower value
[5] = growth inhibitors of H69AR lung tumor, primary screen, human, duplicate replicates (AID 580;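 active = viability at or under a set limit in both replicates, limit being median viability minus 3 SD, cut at about 48% in these data, passing the limit was not always enough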;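 note: 100% = mean luminescence of untreated wells and 0% = no signal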); settings: H69AR lung tumor cells viability, ATP luminescence, 72 h; at 10 µM; stronger effect = lower value
[6] = reversal of MRP1-mediated doxorubicin resistance, pilot screen, H69AR cells, doxorubicin co-treatment (AID 601;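 active = viability loss from added drug above about 55%, and viability with drug at most 40%, in both replicates, limit read from the data, passing the limit was not always enough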); settings: CellTiter-Glo, 72 h, at 10 µM; for differential viability (reversal): stronger effect = higher value
[7] = 384-well plate pilot, post-Golgi transport modulator project, inhibition of yeast transport mutant growth (AID 636; in the data active = inhibition above about 31%); settings: absorbance 615 nm, about 18 h, stronger effect = higher value
[8] = growth suppression of yeast trafficking mutant, preliminary HTS, modulators of trafficking downstream of Golgi apparatus project, 1536-format plate, OD 615 nm (AID 637; in the data active = inhibition above about 30%); settings: yeast transport mutant growth, absorbance 615 nm, 18 h; stronger effect = higher value
[9] = OD615 S. cerevisiae growth inhibition, permissive medium, pilot counter-assay, permissive growth control for S. cerevisiae lifespan shortening project (AID 705;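 active = growth inhibition above 25% in both replicates, a cutoff set 3 SD above the mean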); settings: OD615, 24 h, at 10 µM, stronger effect = higher value
[10] = Restrictive medium S. cerevisiae growth inhibition, OD615, pilot screen of yeast lifespan reduction project, restrictive growth control (AID 706;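 active = growth inhibition above a set limit, 3 SD over mean compound inhibition, in both replicates, cut at about 43% in these data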;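 note: modified DeaD lifespan yeast strain shifted to restrictive glucose medium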); settings: OD615, 48 h, at 10 µM, stronger effect = higher value
[11] = viability gain of MRP-1-high H69AR cells under doxorubicin, pilot screen, MRP-1 activator project, CellTiter-Glo, duplicate (AID 807;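 active = viability increase at or above a cutoff of the median across tested compounds plus 3 SD, cut at about 8.5% in these data, passing the limit was not always enough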;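 note: compound pretreatment 18-22 h then 72 h combined with doxorubicin; 0% = doxorubicin alone and 100% = vehicle without doxorubicin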); settings: H69AR viability with doxorubicin, CellTiter-Glo luminescence; at 10 µM; stronger effect = higher value
[12] = growth suppression of beta-catenin knockout HCT116, pilot screen, human colon tumor cells (AID 823;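 active = cell viability at or below a set limit in both duplicate runs, the limit being the all-compound median minus 4 SD, cut at about 23% in these data, passing the limit was not always enough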;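 note: 0% = wells killed by 20 µM Hyamine and 100% = untreated DMSO cell wells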); settings: CellTiter-Glo, 60 h, at 10 µM, stronger effect = lower value
[13] = growth suppression of PTEN-deleted HCT116, pilot screen, cell-based, HCT116 clonal line, CellTiter-Glo (AID 824;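 active = viability at or below 27.92% in each of two runs, the all-compound median minus 4 SD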;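 note: 0% = 20 µM Hyamine control and 100% = vehicle cell control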); settings: 60 h, at 10 µM, stronger effect = lower value
[14] = inhibitors of the yeast RAM network, pilot screen, dse1pr::URA3 reporter, 5-FOA selection (AID 869);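 note: 0% = DMSO wells with no growth and 100% = 10 µM 1-NA-PP1 with full growth; RAM network block rescues cells from 5-FOA so hits raise OD615 growth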; settings: S. cerevisiae dse1pr::URA3 5-FOA growth, OD615, 2 d; at 10 µM; stronger effect = higher value; strain carries analog-sensitive mutant Cbk1 kinase
[15] = RAM signaling pathway blockade in yeast – S. cerevisiae, Pdr1DBD-CYC8 efflux-inhibited sensitized strain, primary screen (AID 1298;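 active = RAM network inhibition above 8.4% in each of two replicates, 3 SD over the compound average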;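 note: 0% = DMSO untreated cells without growth and 100% = 10 µM 1-NA-PP1 full growth; higher means more yeast growth rescued from 5-FOA killing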); settings: S. cerevisiae cbk1-as DSE1-URA3 strain, 5-FOA growth OD615, 2 d; at 50 µM; stronger effect = higher value
[16] = H69AR cells + 2 uM doxorubicin, measured here: viability with 2 uM doxorubicin, stronger effect = lower value
[17] = H69AR cells, compound alone cytotoxicity

Cc1noc(/C=C/N(C)C)c1S(=O)(=O)N1CCCC(C(=O)NCCC2=CCCCC2)C1 (stereo not given)
94.5%: viability [1]
88.7%: viability [6, 16]
104%: viability [6, 17]
inactive: Her2 level [2] 79% | viability [3] 94.5% | viability [4] 79.7% | viability [5] 104% | differential viability (reversal) ([6]; H69AR cells + 2 uM doxorubicin) 15.8% | inhibition [7] -1.87% | inhibition [8] -1.31% | growth inhibition [9] -0.38% | growth inhibition [10] -11.2% | viability increase [11] 2.75% | viability [12] 92.1% | viability [13] 72.8% | inhibition [14] 1.23% | RAM network inhibition [15] 6.39%

CN1CCN(c2nc3c(c(=O)[nH]c(=O)n3C)n2CCSc2nc3ccccc3s2)CC1
75.2%: viability [6, 17]
85.8%: viability [6, 16]
87%: viability [1]
inactive: Her2 level [2] 90.5% | viability [3] 87% | viability [4] 98% | viability [5] 75.2% | differential viability (reversal) ([6]; H69AR cells + 2 uM doxorubicin) -10.6% | inhibition [7] -0.51% | inhibition [8] 1% | growth inhibition [9] -6.02% | growth inhibition [10] -0.85% | viability increase [11] -2.32% | viability [12] 98.3% | viability [13] 91.9% | inhibition [14] 2.66% | RAM network inhibition [15] -1.87%

c1ccc(-n2ncc3c(NC4CCCCCC4)ncnc32)cc1
inactive: Her2 level [2] 77% | viability [3] 83.5% | viability [4] 75.2% | differential viability (reversal) ([6]; H69AR cells + 2 uM doxorubicin) -28.2% | inhibition [7] -4.93% | inhibition [8] 1.67% | growth inhibition [9] -7.69% | growth inhibition [10] -4.42% | viability increase [11] -2.91% | viability [12] 88.4% | viability [13] 65.7% | inhibition [14] 1.17% | RAM network inhibition [15] 6.78%
45.8%: viability [6, 17]
74%: viability [6, 16]
83.5%: viability [1]
active: viability [5] 45.8%

Cc1cccc(OCC(=O)N2CCN(C(=O)Cc3ccccc3)CC2)c1
97.3%: viability [6, 17]
97.5%: viability [6, 16]
inactive: Her2 level [2] 94% | viability [3] 102% | viability [4] 107% | viability [5] 97.3% | differential viability (reversal) ([6]; H69AR cells + 2 uM doxorubicin) -0.125% | inhibition [7] -7.33% | inhibition [8] -0.97% | growth inhibition [9] -11.1% | growth inhibition [10] -28.1% | viability increase [11] -2.39% | viability [12] 85.4% | viability [13] 81.4% | inhibition [14] 0.285% | RAM network inhibition [15] 0.56%
102%: viability [1]

CCOc1ccc(NC(=O)CN2C(=O)C3CCCN3C2=O)cc1 (stereo not given)
101%: viability [6, 17]
97.5%: viability [6, 16]
inactive: Her2 level [2] 106% | viability [3] 85% | viability [4] 94.6% | viability [5] 101% | differential viability (reversal) ([6]; H69AR cells + 2 uM doxorubicin) 3.86% | inhibition [7] -2.53% | inhibition [8] 3.67% | growth inhibition [9] -4.76% | growth inhibition [10] -13.8% | viability increase [11] -0.9% | viability [12] 102% | viability [13] 97.1% | inhibition [14] -0.315% | RAM network inhibition [15] 2.93%
85%: viability [1]

CNC(=O)c1ccsc1NC(=O)c1ccccc1
80.8%: viability [6, 17]
88.5%: viability [1]
inactive: Her2 level [2] 74% | viability [3] 88.5% | viability [4] 83.8% | viability [5] 80.8% | differential viability (reversal) ([6]; H69AR cells + 2 uM doxorubicin) -3.68% | inhibition [7] -4.8% | inhibition [8] -3.5% | growth inhibition [9] 14.6% | growth inhibition [10] 14.5% | viability increase [11] -0.77% | viability [12] 102% | viability [13] 95.2% | inhibition [14] 1.97% | RAM network inhibition [15] -1.39%
84.5%: viability [6, 16]

COc1ccc(NC(=O)CSc2nnc(Cc3cccn3C)n2-c2ccc(F)cc2)cc1OC
94%: viability [6, 16]
94.7%: viability [6, 17]
86%: viability [1]
inactive: Her2 level [2] 92.5% | viability [3] 86% | viability [4] 104% | viability [5] 94.7% | differential viability (reversal) ([6]; H69AR cells + 2 uM doxorubicin) 0.655% | inhibition [7] 0.38% | inhibition [8] 3.17% | growth inhibition [9] 3.84% | growth inhibition [10] 1.52% | viability increase [11] -3.01% | viability [12] 94.5% | viability [13] 94.2% | inhibition [14] 1.43% | RAM network inhibition [15] 2.95%

CC1CCc2nn(CC(=O)NCc3ccc(F)cc3)cc2C1 (stereo not given)
93.6%: viability [6, 16]
122%: viability [1]
inactive: Her2 level [2] 102% | viability [3] 122% | viability [4] 79.4% | viability [5] 89.4% | differential viability (reversal) ([6]; H69AR cells + 2 uM doxorubicin) -4.28% | inhibition [7] -0.51% | inhibition [8] -2.33% | growth inhibition [9] -3.91% | growth inhibition [10] 8.68% | viability increase [11] -2.02% | viability [12] 86.4% | viability [13] 87.6% | inhibition [14] -0.73% | RAM network inhibition [15] 1.16%
89.4%: viability [6, 17]

CCCCN(CC)CCCNC(=O)c1cc2c(=O)n(C)c3ccccc3c2n1C
76%: viability [1]
70.2%: viability [6, 16]
inactive: Her2 level [2] 77% | viability [3] 76% | viability [4] 67.5% | viability [5] 70.1% | differential viability (reversal) ([6]; H69AR cells + 2 uM doxorubicin) -0.115% | inhibition [7] -2.05% | inhibition [8] -2% | growth inhibition [9] -8.88% | growth inhibition [10] -1.18% | viability increase [11] -7.73% | viability [12] 55.8% | viability [13] 54.6% | inhibition [14] -0.01% | RAM network inhibition [15] 1.02%
70.1%: viability [6, 17]

COc1ccc(-c2nc3c(c(SCC(=O)N4CCOCC4)n2)COC(C)(C)C3)cc1
111%: viability [1]
89.2%: viability [6, 17]
inactive: Her2 level [2] 113% | viability [3] 111% | viability [4] 85.5% | viability [5] 89.2% | differential viability (reversal) ([6]; H69AR cells + 2 uM doxorubicin) -2.95% | inhibition [7] -2% | inhibition [8] 13.8% | growth inhibition [9] 2.8% | growth inhibition [10] -4.27% | viability increase [11] -1.69% | viability [12] 101% | viability [13] 103% | inhibition [14] 0.94% | RAM network inhibition [15] 2.02%
92.1%: viability [6, 16]

From PubChem BioAssay
